Measured values: PubChem BioAssay (Tox21)
Results filed as inconclusive are left out. A call without a number means that no potency is given here. Some compounds were tested as several samples or in several runs, with calls that do not always agree. Active and inactive are the calls of the source. Calls follow the shape of the full dose curve.

Biological target: Acetylcholinesterase (Homo sapiens) (UniProt P22303)
Assay: Acetylcholinesterase (AChE) small molecule antagonists: colormetric cell-based qHTS assay (AID 1347395); also: nearly all actives have a fitted effect of over 30% in size
Details: SH-SY5Y cells AChE activity, colorimetric (Ellman); series mostly up to 115 µM
Procedure, shortened: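 Colorimetric read-out: DTNB detects thiocholine released when cellular AChE in SH-SY5Y cells hydrolyses acetylthiocholine. Cells attached overnight, received compound for 30 min at 37 C, then substrate mix for 90 min at 37 C.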
Potency is read from the fitted curve at half-maximal effect.

Chain of Acetylcholinesterase (Homo sapiens) (P22303 whole entry, looked up): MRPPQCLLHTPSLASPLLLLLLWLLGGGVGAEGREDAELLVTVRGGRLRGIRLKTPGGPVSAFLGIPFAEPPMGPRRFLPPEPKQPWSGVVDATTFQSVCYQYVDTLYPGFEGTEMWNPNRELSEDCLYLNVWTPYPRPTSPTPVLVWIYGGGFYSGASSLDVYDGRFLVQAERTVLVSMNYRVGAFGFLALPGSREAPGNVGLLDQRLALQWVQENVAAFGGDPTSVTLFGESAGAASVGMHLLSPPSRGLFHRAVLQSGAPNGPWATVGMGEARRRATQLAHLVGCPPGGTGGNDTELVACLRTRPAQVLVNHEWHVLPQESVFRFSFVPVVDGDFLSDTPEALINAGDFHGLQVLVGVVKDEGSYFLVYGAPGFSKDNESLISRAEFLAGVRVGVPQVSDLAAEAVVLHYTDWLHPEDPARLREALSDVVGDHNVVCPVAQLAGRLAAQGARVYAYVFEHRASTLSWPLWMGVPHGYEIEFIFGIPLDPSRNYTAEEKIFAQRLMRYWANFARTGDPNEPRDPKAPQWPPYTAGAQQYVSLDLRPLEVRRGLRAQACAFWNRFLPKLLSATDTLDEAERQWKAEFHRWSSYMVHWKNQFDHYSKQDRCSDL

| Compound | Potency | activity, negative = inhibition |
| --- | --- | --- |
| CN(C)CCN(C)CCN(C)C | inactive |  |
| C=C(C)C(=O)OCCOc1ccccc1 | inactive |  |
| Cc1cc(C)c(N)c(Cl)c1 | inactive |  |
| Cc1ccc(N=Nc2c(O)ccc3ccccc23)c(C)c1 | inactive |  |
| C[C@]12C=CC(=O)C=C1CC[C@@H]1[C@@H]2[C@@H](O)C[C@@]2(C)[C@H]1CC[C@]2(O)C(=O)CO | inactive |  |
| OCc1ccccc1 | 39.4 µM (active) and inactive |  |
| CCCCCCCCCCCCCCCCBr |  | 0.0868% [at 23.6 µM] (inactive) |
| COc1ccc2c(c1)CCCC2=O | inactive |  |
| O=Cc1cc2ccccc2o1 | inactive |  |
| CCN(CC)CCOC(=O)C1(C2CCCCC2)CCCCC1 | inactive |  |
| CC1=CCC2CC1C2(C)C (stereo not given) | inactive |  |
| NS(=O)(=O)c1ccc(NC(=O)CCC(=O)O)cc1 | inactive |  |
| O=[N+]([O-])c1cccc(Cl)c1 | inactive |  |
| CCOCC(=O)O | 36.4 µM (active) and inactive |  |
| CC(C)=CC(=O)C=C(C)C | inactive |  |
| O=C(OCCOCCO)c1ccccc1Nc1cccc(C(F)(F)F)c1 | inactive |  |
| CCCCCCS | inactive |  |
| CC(=O)Oc1ccc(C2(c3ccc(OC(C)=O)cc3)C(=O)Nc3ccccc32)cc1 | inactive |  |
| CC12CCC(CC1)C(C)(C)O2 | inactive |  |
| CC(=O)Oc1cccc2c1C(=O)c1c(OC(C)=O)cc(C(=O)O)cc1C2=O | inactive |  |
| NC(N)=Nc1nc(CSCC/C(N)=N/S(N)(=O)=O)cs1 | inactive |  |
| CCOC(=O)COc1ccc(C)cc1 | inactive |  |
| COC(=O)CCS | inactive |  |
| COC(=O)c1cccnc1 | inactive |  |
| COC(=O)c1nc(Cl)c(Cl)nc1N | inactive |  |
